This is one part of a sample in which hits are shown more often than they occur.
Tg IFNy HTS = T. gondii growth inhibition with IFN-gamma, primary screen, cell-based | Toxoplasma gondii growth in IFN-gamma-treated host cells; stronger effect = lower value | AID 1259416, 2018 | activity change, negative = inhibition, % (test concentration not listed) | 69,000 compounds, 3.8% hits; in the data active means activity change below about -70%, passing the limit was not always enough;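 further: host cells are HeLa cells infected with Toxoplasma gondii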
Active calls of the source: *; i = inactive; ! = a repeat was not active.

SMILES	Tg IFNy HTS
Cc1ccc(S(=O)(=O)NCCc2csc(-c3ccc(F)cc3)n2)s1	-102*
CC1CCN(CCCC(=O)c2ccc(F)cc2)CC1	12
CN=C1Sc2nc3c(cc2CN1C1CCCCC1)c(C(C)(C)C)nn3-c1ccccc1	-85*
C1CCC(C(CC2CCCCN2)C2CCCCC2)CC1 (centres undefined)	-96*!
COC1CC2(CCN(CC(=O)O)CC2)c2cc(F)ccc21 (centres undefined)	-2
COc1ccc2[nH]cc([C@H]3CC[C@@H](NC(=O)C(C)Cn4nc(C)nc4C)C3)c2c1 (some centres undefined)	30
Fc1cccc(CSc2nc(Nc3ccc4c(c3)OCO4)c3ccccc3n2)c1	-48
Cc1nn(-c2ccc(F)cc2F)c(=O)c2nc(-c3ccccc3)sc12	0
COc1ccc(NC(=O)N2CCSC2c2ccc(Cl)cc2)cc1 (centres undefined)	35
CC(=O)N1CCC2(C=C(C(=O)Nc3ccccc3O)c3ccccc3O2)CC1	15
CCOC(=O)C1CCN(C(=O)C2=C(C)C(=O)OC23CCN(S(C)(=O)=O)CC3)CC1	-1
CC(=O)Nc1ccc(-c2nccn2CCn2cccn2)cc1	47
NCC(=O)Nc1ccc(-n2nc(C(F)(F)F)cc2-c2ccc3c(ccc4ccccc43)c2)cc1	-87*
O=C(Nc1cccnc1)c1c(O)c2ccccc2n(-c2ccccc2)c1=O	44
COc1c/c(=C2\C=c3ccccc3=N2)[nH]/c1=C\c1[nH]c(C)cc1C	-85*
CC(C)n1cnc(C2CN(C(=O)c3ccccn3)c3ccc(C(=O)N4CCC(O)CC4)cc32)n1 (centres undefined)	-5
COc1ccc(C)cc1Nc1nc(-c2ccc(Cl)cc2)nc2ccccc12	29
FC(F)(F)c1ccc(-c2nnc(-c3ccc4nccnc4c3)o2)cc1	-49
COCCCNC(=S)Nc1ccc(OC)cc1	91
O=C(NCCc1csc(-c2cccc(F)c2)n1)c1ccccc1Cl	11
COc1ccc(-c2nc(CSc3nc4c(=O)[nH]c(C)nc4n3C)c(C)o2)c(OC)c1	-12
Cc1ccc(-c2cnc3ccccc3n2)cc1NC(=O)c1ccc(Br)o1	325
COCCCN(C(=O)Nc1ccc(C)c(C)c1)C1CCN(C)CC1	-8
COC(=O)C1=C(C)NC(C)=C(C(=O)OCCCN2CCC(c3ccccc3)(c3ccccc3)CC2)[C@H]1c1cccc([N+](=O)[O-])c1	-71*!
Cc1ccc2nc(Cc3ccc(NC(=O)CCc4nc5ccccc5[nH]4)cc3)[nH]c2c1	223
SMILES	Tg IFNy HTS
Cc1nn(C)c(C)c1-c1cc(C(=O)N2C[C@H]3C[C@H](O)[C@H](O)C[C@H]3C2)n(C)n1	3
COCCCN(Cc1cccs1)S(=O)(=O)c1ccc2[nH]c(=O)ccc2c1	i
COc1ccc(-c2coc3cc(O)cc(O)c3c2=O)cc1	173
O=C(NCc1ccccc1)c1c(O)c2cccnc2[nH]c1=O	8
CCOC(=O)CSc1nnc(CSc2nc(C)cc(C)n2)n1-c1cccc(Cl)c1	-14
CCCS(=O)c1ccc2nc(NC(=O)OC)[nH]c2c1 (centres undefined)	18
CN(C)CCNC(=O)c1cc(-c2cnc(NCc3ccccc3)nc2)cn1C	-36
Cn1ccc2cc(S(=O)(=O)N3CCC(C(=O)NCc4ccccn4)CC3)ccc21	24
Cc1cc2cc(NC(=O)CNC(=O)c3nc4ncccn4n3)cc(Cl)c2o1	5
Cc1ncsc1CCC(=O)NCc1cnn2ccccc12	-2
COCCN1C(=O)N(C2Cc3ccccc3C2)C(=O)C12CCN(Cc1cn(C)c3ccccc13)CC2	-17
Cc1ccc(NC(=O)c2cncc(NS(=O)(=O)c3ccc(Br)cc3)c2)c(C)c1	-35
C[C@@H]1CN([C@@H](C)CO)C(=O)Cc2cc(NS(=O)(=O)c3ccc(Cl)cc3)ccc2O[C@H]1CN(C)C(=O)Nc1ccc(C(F)(F)F)cc1	-25
C[C@@H]1CCCCO[C@@H](CN(C)C(=O)C2CCCCC2)[C@@H](C)CN([C@@H](C)CO)C(=O)c2cc(NS(=O)(=O)c3ccccc3)ccc2O1	88
CC(=O)Nc1ccc(S(=O)(=O)N2CCC(n3cnc4cccnc43)CC2)cc1	-96*
O=C(C1CCN(c2cncnc2N2CCOCC2)CC1)N1CCC(N2CCCCC2)CC1	56
CN(Cc1ccccc1C(F)(F)F)C(=O)CCNS(C)(=O)=O	1
Cc1ccc(NC(=O)c2ccc(CN3CCN(C)CC3)cc2)cc1Nc1nccc(-c2cccnc2)n1	-38
O=S(=O)(c1ccc(F)c(Cl)c1)N1CCC2(CC1)Nc1ccccc1-n1cccc12	33
COCCN1CC[C@H]2CN(C(=O)c3ccsc3)C[C@H]2C1=O	-2
CCCN1CCN(c2ncnc3sc(C(=O)NCCc4c[nH]c5ccc(Cl)cc45)c(C)c23)CC1	-85*
CCCCOc1cc(C(F)(F)F)nc2ccc(CSc3nc4ccccc4[nH]3)cc12	-86*
CNC(=O)N1CCC2(CC1)CCn1c(-c3cnn(C)c3)cnc12	-2
CCN1C(=O)CCc2cc(NS(=O)(=O)c3ccc(C(F)(F)F)cc3)ccc21	-103*
OC[C@H]1O[C@@H](n2cnc3c(NCc4ccco4)ncnc32)[C@H](O)[C@@H]1O	-83*
O=C(Cc1cccs1)NCc1ccc(-c2ccc(F)cc2F)o1	121
Cn1cnc2cc(C(=O)N3CCNCC3C(=O)NC3CC3)cnc21 (centres undefined)	1
COc1cc(CN(Cc2ccc(C)o2)C2CC(C)(C)NC(C)(C)C2)ccc1OCC(N)=O	-14

Source: PubChem BioAssay
